Screens from PubChem BioAssay.
Many of the other results were omitted from the sample, so hits are more common in it than they were.
KDM5B inhibitor – Primary screen for KDM5B Histone Demethylases FDH-coupled qHTS; 220,000 compounds, 2.6% hits; Potency, µM (top dose mostly 57.7 µM), most hits filed as inhibitors; KDM5B demethylase, FDH-coupled NADH fluorescence (FDH is formaldehyde dehydrogenase); active = well fitted inhibition curve with a large enough effect; also: 0% is about no effect; nearly all actives have a fitted effect of over 70% in size
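Coupled FDH/NAD⁺ fluorescence readout. KDM5BΔAP 200 nM final; compound titration, 10 min RT preincubation; substrate mix 12.5 µM H3K4me3, 25 µM 2-OG, 50 µM Fe(II), 100 µM ascorbate, 0.25 mM NAD⁺, 0.25 U/mL FDH; ΔRFU over 30 min.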
Starred values were filed as active, the others as inactive; i = inactive. Potency is read from the fitted curve at half-maximal effect.

SMILES | KDM5B inhibitor
O=C(O)c1ccc(CN2CCC[C@H]2c2nc(-c3ccc(-n4ccnc4)nc3)no2)cc1 | i
CC(NC(=O)COc1ccc(F)cc1)C(=O)N1CCN(c2ccccn2)CC1 (stereo unspecified) | 28µM*
COc1ccc(NC(=O)N2CC[C@@H](CC(=O)O)[C@@H](CCN3CCOCC3)C2)cc1 | i
CCCNC(=O)c1cc(-c2ccccc2OC)nc2ccccc12 | i
Cc1c(C(=O)Nc2ccc(NC(=O)CC(C)C)cc2)cnn1-c1ccccc1F | i
O=C(CCC1CCCN(S(=O)(=O)c2ccccc2)C1)NCC1CCCCC1 (stereo unspecified) | i
CC(C)COc1ccc(C(=O)OCC[N+]2(C)CCOCC2)cc1 | i
Cc1noc(C)c1-c1cc2c(cc(C)n2CCN(C)C)c(-c2ccccc2)n1 | 32µM*
O=C(O)c1ccc2c(c1)CC(=O)N2Cc1ccc(F)cc1 | i
O=C(Cc1csc2nc(-c3ccccc3)cn12)NCc1ccc(F)cc1 | i
Cn1nccc1C(=O)NCC1Cn2cccc2CN1Cc1ccccc1 (stereo unspecified) | 22µM*
CN(C)c1nc(CNC(=O)c2cc(S(N)(=O)=O)ccc2F)cs1 | i
COc1ccc(-c2ccc3nnc(CNC(=O)c4ccc(OC)cc4C)n3n2)cc1 | 28µM*
CCOC(=O)c1[nH]ncc1CN1CCOC(Cc2ccc(OC)cc2)C1 (stereo unspecified) | i
COCCNc1ncccc1-c1cc(-c2ccccc2)nc2c(C)noc12 | 32µM*
CCCN1CCN(C(=O)C2(c3ccc(NC(=O)C4CC4)cc3)CCCCC2)CC1 | i
COC1CCC12CCN(C(=O)NC1CCCCC1)CC2 (stereo unspecified) | i
COCCNC(=O)[C@H]1C[C@H](Oc2cccnc2)CN1C(=O)NC(C)C | i
COc1ccccc1CNc1nc2ccccc2nc1NS(=O)(=O)c1cccc(Cl)c1 | i
COC(=O)c1ccc(CNC(=O)c2cccc(I)c2)cc1 | i
CCOC(=O)C(NC(=O)c1ccc(F)c(F)c1)C(=O)OCC | i
Cc1ccc(C#N)c(NCc2cccnc2N2CCN(c3ccccn3)CC2)n1 | 28µM*
NC(=O)c1ccc(S(=O)(=O)N2CC[C@@H](CC(=O)O)[C@@H](CC3=NCCc4ccccc43)C2)cc1 | i
CCC1(C)NC(=O)N(NC(=O)c2nn(-c3ccccc3)c(=O)c3ccccc23)C1=O (stereo unspecified) | i
CC(C)c1ccc(-c2[nH]c3ccccc3c2C=O)cc1 | i
SMILES | KDM5B inhibitor
Cc1cc2cc(-c3c(C)noc3C)nc(NCCN(C)C)c2o1 | i
COc1ccc(-c2ccnc3nc(CCc4ccccc4)nn23)cc1OC | 22µM*
O=C(Nc1ccc(Cl)nc1)c1c[nH]c2cccnc12 | i
COCCN1C(=O)[C@H]2CC[C@@H]1CN(c1ncnc3sc(C)c(C)c13)C2 | i
COC(=O)C1=C(C)NC(=O)CC1c1c(F)cccc1Cl (stereo unspecified) | i
Cc1nc2c(C)cccc2c(Cl)c1CC=C(Cl)Cl | i
Nc1ncnc2sc3c(c12)CCN(C(=O)c1ccccc1)C3 | i
CCOc1ccc(C(=O)N[C@H]2C[C@@H]3OCC[C@H]23)cc1OCC | i
Cc1nn(-c2ccc3nnc(C)n3n2)c2c1C(c1ccc(OCC(C)C)cc1)CC(=O)N2 (stereo unspecified) | i
Cc1ccc2nc(C3CCCN(Cc4ccccc4)C3)[nH]c(=O)c2c1 (stereo unspecified) | i
O=C(C1CCCN1c1nc2ncccc2o1)N1CCCC1 (stereo unspecified) | 40µM*
Cc1ccccc1CN1CC[C@H](c2nc3ccc(F)cc3[nH]2)C1 | i
Cc1[nH]c2ccccc2c1/C=C/C(=O)c1ccc(Br)cc1 | i
COCCN1C(=O)C(=O)/C(=C(/O)c2ccc(OCC(C)C)cc2C)C1c1cccnc1 (stereo unspecified) | i
CN(C(=O)CNc1cc(F)ccc1F)C1CCS(=O)(=O)C1 (stereo unspecified) | i
CC1=C[C@@H](CO)[C@H](C(C)C)C[C@H]1Cc1nnc(C(C)(C)C)o1 | i
Cc1ccc(CN2CCC[C@H]2c2nc(-c3ccc(OC4CCCCC4)nc3)no2)cc1 | i
CC(CNC(=O)c1cc2ccccc2s1)N1CCCCC1 (stereo unspecified) | i
COc1ccc(-c2c(C)oc3cc(OCCN4CCCCC4)ccc3c2=O)cc1 | i
O=C1COc2ccc(Nc3ccc(Cl)cc3)nc2CN1Cc1nc2ccccc2s1 | 35µM*
COC(=O)CNC(=O)c1ccc(COC(C)=O)cc1 | i
COc1ccc(SCCCCO)cc1 | i
CCOc1ccc(N2CC(C(=O)Nc3ccc(C)cn3)CC2=O)cc1 (stereo unspecified) | i
CCn1c(SCC(=O)Nc2cc(OC)cc(OC)c2)nc2c(-c3ccccc3)csc2c1=O | i
Cn1cc(CC(=O)NCc2ccc(F)cc2)c2ccccc21 | i
SMILES | KDM5B inhibitor
Cc1cc(C(=O)O)cs1 | i
CCn1nccc1C(=O)NCC1Cn2cccc2C(=O)N1C (stereo unspecified) | i
CCN(Cc1ccc(OC)c(F)c1)C(=O)c1n[nH]c(=O)c2ccccc12 | i
O=C(NCc1cccs1)c1nc2sccn2c1Br | i
Cc1cccc(C(C)C)c1NC(=O)c1nn(C)c(=O)c2ccccc12 | i
CCn1c(SCc2ccc(Cl)cc2Cl)nc2c1c(=O)n(C)c(=O)n2C | i
COc1ccc(NC(=O)c2ccc(Br)o2)cc1NC(=O)c1cccc(C)c1 | i
COc1cccc(NC(=O)N2CCc3nc4cc(-c5ccccc5Cl)[nH]n4c(=O)c3C2)c1 | 25µM*
CCOC(=O)C1=C(Nc2ccccc2)O/C(=C\c2cc(F)ccc2F)C1=O | i
C=C(Cl)CN1CCC(C(=O)OCC)CC1 | i
CC(C)CCN1CCCC2(CNc3ccccc3[S+](=O)([O-])N2)C1 (stereo unspecified) | i
O=C(NCCc1nnc2ccc(NCc3ccccc3Cl)nn12)c1ccccc1 | i
Cc1cccc(-c2nc3ccccc3s2)c1 | i
O=C(C1CC12CCCC2)N1CCc2onc(-c3cccc(F)c3)c2C1 (stereo unspecified) | i
Cc1cccc(-c2nc3cnccn3c2NCCC(=O)NCc2ccc(F)c(Cl)c2)c1 | 28µM*
CC(C)(C)c1ccc(/C=N/OCC(=O)Nc2ccc3c(c2)OCCO3)cc1 | i
CN(C)c1nc2c(c(=O)[nH]1)CCN(Cc1ccc(Cl)c(F)c1)CC2 | 28µM*
Cc1c(-c2ccccc2)oc2c(C(=O)OCC(=O)NC(=O)NCCC(C)C)cccc2c1=O | i
O=C(CNc1ccc(Br)cc1)N(C1CCCCC1)C1CCS(=O)(=O)C1 (stereo unspecified) | i
CN1CCCC2(C1)CN(C)c1ccc(C(=O)NCc3cccs3)cc12 (stereo unspecified) | 35µM*
Cc1ccc(CNc2nc(N)c([N+](=O)[O-])c(Nc3cccc(Cl)c3)n2)cc1 | i
O=c1c2cc(-c3ccc(F)cc3)nn2ccn1CC(O)c1ccc2c(c1)OCO2 (stereo unspecified) | 32µM*
CC1=C[C@@H](CNC(=O)CC(C)(C)C)[C@H](C(C)C)C[C@H]1CC(=O)O | 28µM*
COc1cc2c(cc1OC)CN(CC(=O)Nc1cc(C)cc(C)c1)CC2 | i
CCN(CC)C(CNC(=O)Nc1cccc(C(=O)N2CCCCC2)c1)c1ccsc1 (stereo unspecified) | i
CC1CCN(C(=O)c2cc(-c3ccc(Cl)cc3)on2)CC1 | i
Cc1ccc(NC(=O)N2CCCC(c3nc(-c4ccc(F)cc4)no3)C2)cc1 (stereo unspecified) | i
O=C(NC1CCN(C(=O)c2cc(-c3ccccc3)nc3ccccc23)CC1)c1ccccc1 | i
COc1cccc(CC(=O)N2CCCn3nc(C)c(-c4cccnc4N4CCOCC4)c32)c1 | i
